Here are results for 30 compounds from ChEMBL document CHEMBL3988442, “University of Dundee, Small-Polar-MMV Screening Library” (2021).

The structures appear in SMILES notation. The campaign covered roughly 69,000 compounds. About 420 (0.61%) showed an effect of 50% or more. For the sample, strong results were picked, then their nearest neighbours and some compounds at random.

The assay concerns the target T1, Histidine--tRNA ligase (Leishmania infantum) (UniProt A4I591).
T1 sequence (whole entry): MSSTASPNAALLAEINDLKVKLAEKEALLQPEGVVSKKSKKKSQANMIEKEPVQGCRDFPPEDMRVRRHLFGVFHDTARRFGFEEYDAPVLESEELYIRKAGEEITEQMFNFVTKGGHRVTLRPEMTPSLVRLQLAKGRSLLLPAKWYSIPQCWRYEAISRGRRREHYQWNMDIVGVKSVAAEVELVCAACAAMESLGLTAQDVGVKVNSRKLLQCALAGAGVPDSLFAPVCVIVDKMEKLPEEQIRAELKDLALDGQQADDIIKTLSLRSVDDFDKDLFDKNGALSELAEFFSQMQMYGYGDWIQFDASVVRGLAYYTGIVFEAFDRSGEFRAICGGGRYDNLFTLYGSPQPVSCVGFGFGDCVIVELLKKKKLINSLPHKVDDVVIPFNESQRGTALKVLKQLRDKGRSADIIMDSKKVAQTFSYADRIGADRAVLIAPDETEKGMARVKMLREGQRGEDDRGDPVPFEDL
The experiment in a line: Leishmania infantum Histidine tRNA synthetase (LdHisRS). Type of assay: functional. On the set-up: scale not given: in the data most compounds retested in dose-response had high values. Conditions: 30 µM.
Regarding `Cc1nc(COC[C@@]23CCC[C@@H]2CN(Cc2nccs2)C3)cs1`, the Percent Effect was 15.8%.

`CC(C)c1nc2cc(NC(=O)Cn3ccc(=O)[nH]c3=O)ccc2o1`: the Percent Effect was 14%.

`Cc1nnc(NCc2ccccc2S(=O)(=O)N(C)C)c(C#N)c1C`: the Percent Effect turned out to be 22%.

Compound `CNc1nc2c(s1)C(c1cc(Cl)ccc1F)CC(=O)N2` (stereo not given) gave a Percent Effect of 42.5%.

Take `CN(Cc1ccsc1)C(=O)Nc1ccc(S(=O)(=O)N(C)C)cc1`: the Percent Effect was -30.3%.

The compound `CS(=O)(=O)NC[C@@H]1OC[C@H]2CN(C(=O)c3ccc[nH]3)CC[C@H]21` gave a Percent Effect of -383%.

`CC(C)(CN)NS(=O)(=O)c1cccc(F)c1F` gave a Percent Effect of 11.8%.

In turn, `Cc1noc(CN2C[C@H]3CC[C@@H]2CN(C2Cc4ccccc4C2)C3)n1` showed a Percent Effect of 20.4%.

`NC(=O)CS(=O)(=O)Cc1csc(-c2ccccc2)n1` registered a Percent Effect of 53%.

`CC(C)c1nc(CC(=O)Nc2nc(CN3CCCCCC3)cs2)cs1`: the Percent Effect amounted to 53.3%.

Consider `COc1cccn(Cc2nnc(-c3cccnc3)o2)c1=O`, for which the Percent Effect stood at 39.3%.

The compound `O=C1CC(c2ccc(O)cc2)c2sc(C(=O)O)c(-c3ccccc3)c2N1` (stereo not given) displayed a Percent Effect of 20.8%.

For `CN(C)C(=O)[C@@H]1CCO[C@@H]2CCN(c3ncccn3)C[C@@H]21`, the Percent Effect was 0%.

Turning to `CCCn1nc2c(cc1=O)CN(CCN1CCCC1=O)CC2`, the Percent Effect was found to be 23.7%.

Compound `Cc1nc(CCN)cc(N2CCC(O)(c3ccc(Cl)cc3)CC2)n1` showed a Percent Effect of 52.1%.

For the compound `Cc1noc(C)c1CN1CC[C@H]2OCC[C@@H](C(=O)N3CCCO3)[C@H]2C1`, the Percent Effect was determined as 20%.

Compound `CC(C)c1ccc(C(=O)O)cc1S(=O)(=O)Nc1ccc(=O)n(C)c1` displayed a Percent Effect of 84.6%.

Compound `Cc1ccc(CN2CC[C@@H]3OCCN(S(C)(=O)=O)[C@H]3CC2)s1` showed a Percent Effect of 7.55%.

With `O=C(C1CCOCC1)N1CCO[C@H]2[C@H](Oc3ccccn3)CC[C@@H]21`, the Percent Effect came out at -1%.

For the compound `Cc1ccoc1C(=O)N1CC[C@@H]2O[C@@H](C)C[C@H]2C1`, the Percent Effect turned out to be 12.3%.

`Cc1noc(C)c1CNc1cccc(C(=O)N(C)c2ccccc2)c1`: the Percent Effect is -0.855%.

For the compound `COc1ncccc1CN1C[C@@H]2C[C@@H](C(=O)NCC3CC3)N(C)[C@@H]2C1`, the Percent Effect was determined as 24.8%.

As for `Fc1cccc(N2C[C@H]3CCN(c4cccnc4)C[C@H]3C2)c1`, the Percent Effect stood at 61.5%.

In turn, `CCCS(=O)(=O)N1CCO[C@H]2[C@@H](Oc3cccnc3)CC[C@@H]21` registered a Percent Effect of 16.4%.

Compound `O=C(NCc1cccs1)[C@@H]1CC[C@@H]2[C@@H](CCN2c2ncccn2)O1` had a Percent Effect of 17.9%.

In the case of `Cc1c(-c2c(-c3ccccc3)ncn2[C@H](CO)C(=O)O)cnn1C`, the Percent Effect came to 7.85%.

In turn, `C[C@H]1C(=O)NC[C@H]2CN(Cc3cccc(F)c3)C[C@H]21` came in with a Percent Effect of 15.6%.

`COc1ccc(NC(=O)N(C)Cc2ccco2)cn1` came in with a Percent Effect of 16%.

`C1CC(CN2C[C@H]3CC[C@@H]2CN(Cc2noc(C4CCCC4)n2)C3)C1` came in with a Percent Effect of 8.51%.

`CCOc1c(CNCCCn2ccnc2)cc(Cl)cc1OC` had a Percent Effect of 10%.
